Data on 50 compounds can be found in PubChem BioAssay AID743286 (National Center for Advancing Translational Sciences (NCATS), 2014).

About 340 (31%) of roughly 1,100 compounds were called active. Another 40% or so got no clear call; they are omitted. Only a sample is shown. Values without a mark were called inactive. The call rests on the fitted dose curve; in most records, active means well fitted inhibition curve with a large enough effect; inconclusive means small, poorly fitted or top-dose-only effect; inactive means flat fitted curve, though single readings scatter.
On the % scale 0 is the no-effect control and ±100 the full control effect; potency means the concentration at half of the fitted maximal effect.

Chain of Phosphatidylinositol 5-phosphate 4-kinase type-2 alpha (Homo sapiens) (P48426 whole entry, looked up, canonical isoform): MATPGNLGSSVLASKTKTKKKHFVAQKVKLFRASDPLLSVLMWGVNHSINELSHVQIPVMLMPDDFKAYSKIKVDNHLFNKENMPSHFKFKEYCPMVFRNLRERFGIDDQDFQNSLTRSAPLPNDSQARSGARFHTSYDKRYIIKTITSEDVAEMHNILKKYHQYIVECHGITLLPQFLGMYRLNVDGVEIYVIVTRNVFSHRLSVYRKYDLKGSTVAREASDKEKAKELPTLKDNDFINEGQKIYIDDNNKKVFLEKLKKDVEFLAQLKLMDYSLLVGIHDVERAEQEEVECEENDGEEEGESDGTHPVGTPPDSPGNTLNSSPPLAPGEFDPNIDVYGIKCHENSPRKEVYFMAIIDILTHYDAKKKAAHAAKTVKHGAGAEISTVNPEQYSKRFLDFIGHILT

The target of this test is Phosphatidylinositol 5-phosphate 4-kinase type-2 alpha (Homo sapiens) (UniProt P48426). Put plainly: qHTS for Inhibitors of PI5P4K: Confirmation in Primary Assay. Further: nearly all actives have a fitted effect of over 65% in size. The note with it: PI5P4Kalpha enzyme, ADP-Glo luminescence, 60 min; series mostly up to 76.9 µM; activity change, negative = inhibition: at the top concentration. The source says:
In addition to finding PI5P, we discovered the type II phosphatidylinositol 5-phosphate 4-kinase (PI5P4K) family (alpha, beta, gamma isoforms) that catalyze the conversion of PI5P to PI(4,5)P2. Alternatively, PI(4,5)P2 can also be synthesized through phosphatidylinositol-4-phosphate (PI4P) by the type I phosphatidylinositol 4-phosphate 5-kinases (PI4P5K). These PI5P4K enzymes therefore represent one way by which cells can regulate endogenous PI5P levels and play important roles in insulin signaling and in stress responses. […] A qHTS PI5P4K-alpha ADP-Glo assay was developed to identify specific modulators of human PI5P4K, phosphatidylinositol-5-phosphate 4-kinase (Type II PIPK). This assay was screened against the MLSMR containing ~400,000 small molecules (PubChem AID 652105). To confirm that the hits were not interacting with the detection enzyme system, a 1536-well counterscreen against the ADP-Glo kit (Promega) was utilized, as described in Davis et al., 2013 [1]. Davis et al., PLoS One. 2013;8(1):e54127. NIH Chemical Genomics Center [NCGC] NIH Molecular Libraries Probe Centers Network [MLPCN] MLPCN Grant: MH096575 Assay Submitter (PI): Atsuo Sasaki, Beth Israel Deaconess Medical Center
2 microL of PI5P4Kalpha/substrate buffer (columns 1-2, 5-48) are dispensed into Greiner white solid bottom 1536-well assay plates; column 3 receives only PI5P4Kalpha buffer as 0x substrate controls; column 4 receives only substrate buffer as 0x PI5P4Kalpha controls. Final assay buffer consists of 0.038 M HEPES pH 7.4, 0.28 mM EGTA, 0.1% CHAPS, and 5% DMSO (final concentration). Compounds are then transferred via Kalypsys pin tool equipped with 1536-pin array (10 nL slotted pins, V&P Scientific, San Diego, CA). Following addition of compound, 1 microL of ATP (5 microM final concentration, all columns) is added to initiate the reaction. ATP is diluted in an assay buffer consisting of 0.02 M HEPES pH 7.4, 60 mM MgCl2, 15 microM ATP, and 0.1% CHAPS. The plates are then incubated at room temperature for 60 minutes. ADP-Glo reagent 1 is added (2 microL) and plates incubated for 45 minutes, before ADP-Glo reagent 2 (4 microL) is added and plates incubated for 30 minutes. They are then transferred to a ViewLux high-throughput CCD imager (PerkinElmer) wherein single end-point measurements of luminescence are acquired using a clear filter.
On the technique in general: In qHTS, concentration-response curves come from the screen itself.
As to `Cc1ccc(C(c2nnnn2CS(=O)(=O)c2ccc(C)cc2)N2CCC(C)CC2)cc1` (stereo not given), the “activity change, negative = inhibition” value is 11.4%.
As to `O=c1oc2cc(O)ccc2cc1-c1ccc(F)cc1`, the “activity change, negative = inhibition” value was -21.3%.
Regarding `COc1ccc2nc(SCC(=O)N3CCN(c4ccc(F)cc4)CC3)c(C#N)cc2c1`, the “activity change, negative = inhibition” value was 2.87%.
As to `COCc1c(C(=O)N2CCc3ccccc32)oc2ccccc12`, the “activity change, negative = inhibition” value was 11.8%.
For `CC1CCN(C(=O)c2ccc(COc3ccccc3Cl)o2)CC1`, the “activity change, negative = inhibition” value was -1.87%.
Turning to `COc1ccccc1Cc1c(-c2ccco2)nc2cc(C)c(Br)c(C)n12`, the “activity change, negative = inhibition” value was -23.8%.
On the same count and under the same terms, under `COc1ccc(-c2cc(C(=O)Nc3ccccc3O)c3ccccc3n2)cc1` stands -1.85%; under `CCCCC1=CC2=C(c3ccco3)C(=O)C(C)(OC(=O)c3ccc(OC)cc3)C(=O)C2=CN1Cc1ccccc1` (stereo not given), -20%; under `Cc1nnc(-c2ccccc2)nc1N(C)C`, -3.17%.
With `Cc1c(C(=O)O)sc2ncnc(N3CCCCC3C)c12` (stereo not given), the Potency was 10 µM (active).
As for `O=C(NC1CC1)c1ccc(NC(=O)C2CCC2)cc1`, the “activity change, negative = inhibition” value was 0.977%.
Turning to `O=S(=O)(NCCC1=CCCCC1)c1cccc(S(=O)(=O)N2CCOCC2)c1`, the “activity change, negative = inhibition” value was -9.09%.
Regarding `CCN1CCN(Cc2ccc(NC(=O)c3cc(NC(=O)c4cc5cccc(OC)c5o4)cc(OC)c3)cc2C(F)(F)F)CC1`, the Potency is 25.1 µM (active).
Same read-out and setting: under `CCOC(=O)C1CCCN(C(=O)c2cc(-c3ccco3)nc3ccccc23)C1` (stereo not given) stands 3.16 µM (active).
With `O=C(COc1ccc([N+](=O)[O-])cc1)Nc1cccnc1`, the “activity change, negative = inhibition” value was -5.44%.
The same measure, in the same setting: under `Cc1cc(C)c2c(N)c(C(=O)Nc3c(C)n(C)n(-c4ccccc4)c3=O)sc2n1` stands 2%; under `CCCCC1Cc2[nH][nH]c(=O)c2C(c2ccc(F)cc2)O1` (stereo not given), -21.6%.
With `O=C(Cn1cnc2scc(-c3cccc([N+](=O)[O-])c3)c2c1=O)NCc1ccco1`, the Potency is 11.2 µM (active).
As for `Cc1ccc(CNC(=O)CSc2ncccn2)cc1`, the “activity change, negative = inhibition” value is 0.997%.
`N#CC1=C2SCN(c3ccc(F)cc3)CN2C(=O)CC1c1cccc(F)c1` (stereo not given): the Potency is 20 µM (active).
On to `N#Cc1cc(-c2ccccc2)nn1-c1ccccc1`, for which the Potency is 10 µM (active).
Take `COc1ccc(Cl)cc1S(=O)(=O)NCCCn1ccnc1`: the “activity change, negative = inhibition” value was 15.4%.
Same read-out and setting: under `O=C(CC1C(=O)NCCN1CC1CCCCC1)NCc1cc(F)ccc1F` (stereo not given) stands -5.29%; under `Cc1cc(C(=O)Nc2cccc3c2O[C@@H](CN(C)S(C)(=O)=O)[C@H](C)CN([C@@H](C)CO)C3=O)n(C)n1`, 4.38%.
For `Cc1sc2ncn(CC(=O)N3CCC(C(N)=O)CC3)c(=O)c2c1S(=O)(=O)N1CC(C)CC(C)C1` (stereo not given), the “activity change, negative = inhibition” value was -2.16%.
Turning to `Cc1noc(C)c1C(=O)Nc1ccc(-n2ccc(C(F)(F)F)n2)cc1`, the “activity change, negative = inhibition” value is 19.3%.
Regarding `NC(=O)[C@@H]1CC2(CC(c3cccc(NC(=O)COc4ccc(Cl)cc4)c3)=NO2)CN1C(=O)COc1ccc(Cl)cc1` (stereo not given in full), the “activity change, negative = inhibition” value is -15.9%.
Same read-out and setting: the figure for `COc1ccc(C(=O)NCCSc2ccccc2)cc1OC` is -0.179%.
Turning to `C#CCN1C(=O)S/C(=C\c2ccc(-c3ccc(C(=O)O)cc3C)o2)C1=O`, the Potency was 12.6 µM (active).
Turning to `O=C(OCC(=O)N1N=C(c2ccc(Cl)cc2)CC1c1ccco1)c1cccnc1` (stereo not given), the “activity change, negative = inhibition” value was -24.6%.
Take `O=C(OCc1nnc(-c2ccccc2)o1)c1ccc2ccccc2n1`: the “activity change, negative = inhibition” value was -26.2%.
Consider `COc1cc(=O)[nH]c(=O)n1C(=O)Cc1ccccc1`, for which the “activity change, negative = inhibition” value was 0.157%.
Take `Cc1csc(NC(=O)CSc2nc3[nH]ncc3c(=O)[nH]2)n1`: the “activity change, negative = inhibition” value was -24.4%.
On to `COc1ccc(C(=O)N2CCC(C(=O)Nc3ccc(C)cc3)CC2)cc1`, for which the “activity change, negative = inhibition” value is -0.331%.
With `Cc1ccc(C)c(OC(C)C(=O)Nc2ccc(S(=O)(=O)Nc3nccs3)cc2)c1` (stereo not given), the “activity change, negative = inhibition” value was -10.6%.
Regarding `O=C(c1ccco1)N1CCN(C(=O)c2ccc(-c3ccc([N+](=O)[O-])cc3)o2)CC1`, the “activity change, negative = inhibition” value was -22.3%.
For `O=C(c1ccc(Br)cc1)c1cc2ccc(O)cc2oc1=O`, the Potency was 11.2 µM (active).
As for `O=C(COc1ccccc1)Nc1cccc(-c2ccc(N3CCOCC3)nn2)c1`, the “activity change, negative = inhibition” value was -18.8%.
In the case of `Nc1nc(Nc2ccccc2)sc1C(=O)c1ccccc1`, the Potency was 7.94 µM (active).
With `CC(C)OC(=O)c1c(NS(=O)(=O)c2ccccc2)sc2c1CCCC2`, the “activity change, negative = inhibition” value is 1.37%.
In the case of `O=C(NCc1ccco1)c1ccc([N+](=O)[O-])o1`, the Potency is 31.6 µM (active).
As to `Cc1ccc(NC(=O)CN(C)C(=O)c2cccc(-n3cccc3)c2)cc1`, the Potency is 20 µM (active).
Turning to `O=C(Oc1ccc2c(c1)OCO2)c1cc2c(s1)CCC2`, the Potency was 2.24 µM (active).
As for `CC(=O)Nc1ccc2nc(SCC(=O)NCCOc3ccccc3)sc2c1`, the “activity change, negative = inhibition” value is -0.149%.
The same measure, in the same setting: the figure for `COc1ccc(CC(=O)NCC(=O)NC(Cc2ccccc2)C(=O)O)cc1` (stereo not given) is 4.47%; for `O=C(Cn1cncn1)NCc1ccccc1Br` it is -17.6%.
Turning to `Cc1ccnc2nc(C(=O)OCC(=O)NC3CCCC(C)C3C)nn12` (stereo not given), the “activity change, negative = inhibition” value is 5.28%.
On to `O=C(NC1CC1)C1=C[C@@H](c2c[nH]c3ccccc23)C[C@@H](OCc2ccc(CO)cc2)O1`, for which the “activity change, negative = inhibition” value was -4.48%.
On to `O=C(COC(=O)C1CCCCC1)Nc1ccccc1OC(F)F`, for which the “activity change, negative = inhibition” value is 3.6%.
Take `CCCCNC(=O)c1ccc2nc(-c3ccco3)c(-c3ccco3)nc2c1`: the Potency was 12.6 µM (active).
